# Most compounds without a hit are left out; they make up all but 15% or so of the library.
# Pf growth 96h = inhibits malaria parasite growth, 96 h; P. falciparum luciferase reporter growth, 96 h; Potency, µM (series often up to 28.7 µM), without a hit: top-dose activity change, negative = inhibition, hits mostly inhibitors; 320,000 tested, 6.9% active; AID 504834; note: potency is the fitted concentration of half-maximal effect; % is set by controls: 0 for no effect and ±100 for the full control effect
#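 Delayed-death screen, second-generation endpoint: infected erythrocytes, 2% hematocrit, 0.05% parasitemia final; 96 hours at 37 C, 5% CO2; luciferase detection reagent; luminescence decrease equals reduced growth.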
# HCMV inh = blocks human cytomegalovirus replication; HFF cells, HCMV-luciferase reporter, 72 h; stronger effect = lower value; activity change, negative = inhibition, % at 57.5 µM; 410,000 tested, 4.5% active; in the data active = activity change below about -60%; inconclusive = no clear call, values can overlap the other calls; inactive = above about -39%; note: % is set by controls: 0 for no effect and ±100 for the full control effect
#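 Two-dose cell screen: HFF monolayers treated with compounds and infected with luciferase-expressing HCMV at 1 PFU/cell, 72 h at 37C, then lysed for luciferase measurement.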
# Pf growth 48h = P. falciparum growth inhibition at 48 hours (one generation). P. falciparum luciferase growth in erythrocytes, 48 h. Potency, µM (titrated, usually from 28.7 µM), without a hit: at the top dose activity change, negative = inhibition, hits mostly inhibitors. 310,000 tested, 5.9% active. AID 504832; note: potency is the fitted concentration of half-maximal effect; % is set by controls: 0 for no effect and ±100 for the full control effect
#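 Growth was read as firefly luciferase luminescence after a 48 h, 37 C, 5% CO2 exposure of compounds to reporter-bearing P. falciparum cultures (0.1% parasitemia, 2% hematocrit final) in Albumax-supplemented RPMI 1640.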
# HCV inhibitor = HCV inhibition; 340,000 tested, 3.4% active; AID 651820; Potency, µM (titrated, usually from 41.8 µM), without a hit: at the highest dose activity change, negative = inhibition, actives largely listed as inhibitors; Huh7.5.1 HCVcc-Cre infection, luciferase reporter, 44 h; note: potency is the fitted concentration of half-maximal effect; % is set by controls: 0 for no effect and ±100 for the full control effect
#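 Cells (1,000/well) were plated 4 h before compound, then infected with HCVcc-Cre virus (~0.5 moi). After 44 h further culture, infection was read as luciferase luminescence following a 15 min substrate incubation at room temperature.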
# SARS PLpro yeast = blocks SARS-CoV papain-like protease in a yeast assay | S. cerevisiae expressing SARS-CoV PLpro, growth rescue | Potency, µM (titrated, usually from 32.9 µM), for the others: at the top dose activity, positive = growth rescue, usual class: activators | 330,000 tested, 0.19% active; calls by dose curve; note: potency is the fitted concentration of half-maximal effect; 0% is about no effect; nearly all actives have a fitted effect of over 55% in size
# Sm TGR block = inhibitors of Schistosoma mansoni thioredoxin glutathione reductase; 360,000 tested, 3% active; purified TGR, DTNB reduction, TNB absorbance 405 nm; Potency, µM (doses to about 114 µM), inactives show at the highest dose activity change, negative = inhibition, most hits filed as inhibitors; note: potency is the fitted concentration of half-maximal effect; % is set by controls: 0 for no effect and ±100 for the full control effect; nearly all actives have a fitted effect of over 60% in size
#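 First, TGR (20 nM dispensed) and NADPH were mixed with compound. Second, a 15 min room-temperature incubation followed. Third, further NADPH and then DTNB were added to start the reaction. Finally, TNB absorbance was monitored kinetically.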
# Numbers without * were called inactive; ? = inconclusive; nt = no result given; ! = a repeat was not active; [ ] = remark or other dose. Unless noted, calls come from the whole dose curve; as a rule, active = well fitted curve in the direction sought with a large enough effect; inconclusive = small, poorly fitted or top-dose-only effect, or another doubt; inactive = no such curve, though single readings can be large; an effect the other way counts as inactive or inconclusive.
SMILES,Pf growth 96h,HCMV inh,Pf growth 48h,HCV inhibitor,SARS PLpro yeast,Sm TGR block
CCOC(=O)c1[nH]c(C)c(C(=O)NC(CC)Cc2ccccc2)c1C (centres undefined),nt,-8.6,nt,nt,nt,3.8%
COc1ccc(NC(=O)C(c2ccccn2)N(C(C)=O)c2ccc(C)cc2)cc1 (centres undefined),?,93.1,29.7%,14.7%,0.6%,-4.2%
CCO[C@@H]1OC(C(=O)N2CCN(C)CC2)=C[C@H](C2CCCCC2)[C@H]1CCCO,-20.3%,?,-2.1%,2.8%,-1.0%,-0.5%
CCCCCCN1C[C@@H](O)[C@H](n2cc(C3CC3)nn2)C[C@@H]1c1ccc(C)cc1,nt,16.9,nt,nt,nt,nt
Cc1ccc(S(=O)(=O)N2[C@@H](CCO)OC[C@H]2C(C)C)cc1,nt,34.4,nt,nt,nt,nt
CCC(C)c1ccccc1NC(=O)COc1ccc(-c2nnco2)cc1 (centres undefined),-0.6%,-17.3,?,1.2%,1.4%,0.8%
C/C(=N\NC(=O)Cn1c(C)nc2ccccc21)c1cccs1,?,-63.8*,1.5%,?,7.6%,-1.7%
CN(C)c1cccc(CNc2nccc3[nH]c(-c4cccc(F)c4)nc23)c1,nt,-16.1,nt,nt,nt,nt
Cc1cc(C(=O)COC(=O)Cc2n[nH]c(=O)c3ccccc23)c(C)n1-c1cccc(C(F)(F)F)c1,2.94µM*,-16.1,9.28µM*,?,-17.4%,-27.5%
Cc1nc2cc(-c3ccccc3)sc2c(=O)n1N,4.6%,-88.9*,247.5%,-14.1%,-9.7%,5.6%
COc1cc(C)c(S(=O)(=O)NOCc2ccccc2)c(C)c1C,?,-17.7,-12.4%,?,-13.0%,17.0%
O=C(NCCc1csc(-c2ccc(F)cc2)n1)c1cccs1,nt,-25.6,nt,nt,nt,1.1%
C[C@@H]1CN([C@@H](C)CO)S(=O)(=O)c2ccc(Br)cc2O[C@H]1CN(C)C(=O)Nc1ccc(C(F)(F)F)cc1,nt,-36.0,nt,nt,nt,nt
COc1ccc2c(c1)C(C(Nc1ccccc1)c1ccc(Cl)cc1)C(=O)N2C (centres undefined),nt,17.8,nt,nt,nt,nt
Cc1ccccc1OCCCC(=O)Nc1nccs1,-4.6%,?,nt,11.2µM*,12.1%,7.9%
Cc1ccc(NC(=O)c2cc(-c3cc(C)c(C)cc3O)n[nH]2)cc1C,2.62µM*,-39.8,2.08µM*,19.2%,1.2%,3.3%
COc1ccc(CN2CSC(=S)N(Cc3ccc(OC)cc3)C2)cc1,?,11.1,11.7µM*,-3.5%,-2.9%,-16.5%
CC(=O)Nc1nc(-c2ccc([N+](=O)[O-])cc2)cs1,-14.4%,-84.8*,23.7%,9.9%,-7.1%,4.5%
COc1ccc2c(c1)[nH]c1c(=O)n(CCN(C)C)cnc12,nt,168.5,29.7%,8.9%,-7.6%,3.1%
CCOC(=O)N1CCC(N2Cc3cccc(C(=O)NCc4ccccc4OC)c3C2=O)CC1,0.9%,38.1,13.1µM*,-11.4%,18.8%,-8.1%
O=C(Nc1ccc(N2CCOCC2)cc1)c1cccc(S(=O)(=O)N2CCCCC2)c1,nt,-21.1,-29.8%,10µM*!,9.5%,2.6%
NC(=O)NS(=O)(=O)c1ccc(N)cc1,-10.7%,nt,-3.8%,nt,nt,nt
CCOc1ccc(-c2cccc(NS(=O)(=O)c3ccccc3C(F)(F)F)c2)nn1,nt,8.3,nt,nt,nt,0.5%
CCOC(=O)C1=C(C)NC(C)=C(C(=O)OCC)C1c1ccc([N+](=O)[O-])s1,13.1µM*,19.6,?,-28.3%,-1.3%,?
CN(C)CC(C)(C)CNC(=S)Nc1ccc(S(=O)(=O)N2CCOCC2)cc1,?,-76.0*,?,2.5%,-20.1%,2.1%
Cc1cccc2c(=O)cc(CSc3ccccc3NC(=O)c3cccc(F)c3)[nH]c12,nt,35.6,nt,nt,nt,5.8%
C#CCNC(=O)C1=C[C@@H](C2CC2)C[C@@H](OCc2ccc(CO)cc2)O1,0.7%,1.3,-20.3%,16.5%,-0.9%,-9.3%
CNC(=O)c1c(NC(=O)c2ccc(S(=O)(=O)N3CCC(C)CC3)cc2)sc2c1CCC2,nt,-33.0,nt,nt,nt,-22.5%

# Assay outcomes as filed in PubChem BioAssay.
